# Source: PubChem BioAssay (Tox21)
# Values joined by “and” are separate entries in the source; they are usually repeats but may differ in a detail not shown here. Equal entries are not always repeated. Inconclusive results are not listed. Entries that show only a call come without a potency. Active and inactive are the calls of the source. The call rests on the fitted dose curve; in most records, active means well fitted cell-killing curve with a large enough effect in the repeat runs; inconclusive means weak or mixed curves, or effect the other way; inactive means flat fitted curve, though single readings scatter.
# Experiment: Caspase-3/7 induction in HepG2 cells by small molecules, qHTS cell viability counter screen (AID 1346981); further: nearly all actives have a fitted effect of over 30% in size
# Settings: CellTiter-Fluor fluorescence, 17 h; series mostly up to 92.4 µM
# Description: U.S. Tox21 Program National Center for Advancing Translational Sciences [NCATS] NIH Chemical Genomics Center [NCGC] U.S. Environmental Protection Agency [EPA] National Institutes of Environmental Health Sciences [NIEHS] National Toxicology Program [NTP] U.S. Food and Drug Administration [FDA] Tox21 Assay Overview: Apoptosis is a process of programmed cell death and plays a central role in the development of multicellular organisms. It is a highly regulated process and induces cell death by activating caspases, which are the members of cysteine aspartic acid-specific protease (caspase) family. Caspases involved in apoptosis are classified by their mechanism of action as initiator caspases (caspase-2, -8, -9 and -10) and executioner caspases (caspase-3, -6, and -7). Inhibition of apoptosis results in number of cancers, autoimmune diseases, inflammatory diseases and viral infection. To identify small molecule compounds that induce apoptosis, a homogeneous, luminescent Caspase-Glo 3/7 assay was used. Wild type HepG2 cells were used to screen Tox21 libraries for identifying caspase-3/7 activity inducers. Also cytotoxicity of the compounds was tested in parallel by measuring the cell viability using CellTiter-Fluor assay system in the same wells.
# Tox21 Assay Protocol Summary: HepG2 cells were dispensed at 2,000 per well in 5uL of culture medium into white solid bottom 1536-well plates (Corning Life Sciences, Corning, NY) using a Multidrop Combi (Thermo Scientific, Waltham, MA) dispenser. The assay plates were incubated at 37 C and 5% CO2 for 5hr, and then 23nL of compounds dissolved in DMSO and positive control were transferred using a Pintool station ([…], San Diego, CA). The assay plates were incubated at 37C and 5% CO2 for 17hr. For cytotoxicity read, after 16hr incubation at 37C, 1uL CellTiter-Fluor reagent (Promega Corporation, Madison, WI) was added to each well of the assay plates using Flying Reagent Dispenser (FRD, Aurora Discovery, San Diego, CA). After 1hr incubation at 37C and 5% CO2, the fluorescence signal was quantified using a ViewLux plate reader (PerkinElmer, Shelton, CT).
# Potency means the concentration at half of the fitted maximal effect.
row,Compound,Potency
1,Cc1ccc(S(=O)(=O)O)cc1,inactive
2,O=C1OC2(c3ccccc31)c1cc(Br)c(O)c(Br)c1Oc1c2cc(Br)c(O)c1Br,6.2 µM (active) and 19.9 µM (active) and 10.6 µM (active)
3,CC12CCC(CC1)C(C)(C)O2,inactive
4,C=C1CC[C@H](O)C/C1=C\C=C1/CCC[C@]2(C)[C@@H]([C@H](C)CCCC(C)C)CC[C@@H]12,inactive
5,CN1CCc2cccc3c2[C@H]1Cc1ccc(O)c(O)c1-3,61.8 µM (active) and 25.6 µM (active)
6,CCOC(N)=O,inactive
7,Cc1cc(=O)oc2cc(O)ccc12,inactive
8,CS(=O)(=O)OCCCCOS(C)(=O)=O,inactive
9,Oc1ccccc1,inactive
10,CN1CCC[C@H]1c1cccnc1,inactive
11,Nc1ccc(O)c([N+](=O)[O-])c1,61.1 µM (active)
12,CCCc1cc(=O)[nH]c(=S)[nH]1,inactive
13,CC(C)c1c(C(=O)Nc2ccccc2)c(-c2ccccc2)c(-c2ccc(F)cc2)n1CC[C@@H](O)C[C@@H](O)CC(=O)O,inactive
14,CC1(C)O[C@@H]2C[C@H]3[C@@H]4CCC5=CC(=O)C=C[C@]5(C)[C@@]4(F)[C@@H](O)C[C@]3(C)[C@]2(C(=O)CO)O1,inactive
15,O=C1O[C@H]([C@@H](O)CO)C(O)=C1O,inactive
16,COc1ccc(CN(CCN(C)C)c2ccccn2)cc1,inactive
17,CCN(Cc1c(F)cccc1Cl)c1c([N+](=O)[O-])cc(C(F)(F)F)cc1[N+](=O)[O-],inactive
18,Nc1ccc([N+](=O)[O-])cc1O,48.6 µM (active)
19,C1=CC2C3C=CC(C3)C2C1 (stereo not given),inactive
20,Cc1ncc([N+](=O)[O-])n1C,inactive

row,Compound,Potency
1,CN(N=O)C(=O)N[C@@H]1[C@@H](O)[C@H](O)[C@@H](CO)O[C@@H]1O,inactive
2,COc1ccc(C(Cl)=C(c2ccc(OC)cc2)c2ccc(OC)cc2)cc1,inactive
3,CC/C(=C(\c1ccccc1)c1ccc(OCCN(C)C)cc1)c1ccccc1,61.1 µM (active) [middle of 4 runs]
4,CCCCC(CC)C(=O)O (stereo not given),inactive
5,CCCC[P+](CCCC)(CCCC)CCCC,inactive
6,O=C1NC(=O)C(c2ccccc2)(c2ccccc2)N1,inactive
7,OC[C@H]1O[C@H](O[C@]2(CCl)O[C@H](CCl)[C@@H](O)[C@@H]2O)[C@H](O)[C@@H](O)[C@H]1Cl,inactive
8,CCCCCCCCCCCCCCCC[N+](C)(C)Cc1ccccc1,62.2 µM (active)
9,CC1(C)S[C@@H]2[C@H](NC(=O)[C@H](N)c3ccccc3)C(=O)N2[C@H]1C(=O)O,inactive
10,F[B-](F)(F)F,inactive
11,CNNCc1ccc(C(=O)NC(C)C)cc1,inactive
12,CC(O)(P(=O)(O)O)P(=O)(O)O,inactive
13,CCCCC1(COC(=O)CCC(=O)O)C(=O)N(c2ccccc2)N(c2ccccc2)C1=O,inactive
14,CN(C)CCOC(c1ccccc1)c1ccccc1,inactive
15,CCOc1ccc(NC(C)=O)cc1,inactive
16,O=C(O)c1ccccc1,inactive
17,CCCCNC(=O)NS(=O)(=O)c1ccc(C)cc1,inactive
18,Nc1c(N=Nc2ccc(-c3ccc(N=Nc4cc(S(=O)(=O)O)c5ccccc5c4N)cc3)cc2)cc(S(=O)(=O)O)c2ccccc12,17.2 µM (active)
19,Cc1ncc([N+](=O)[O-])n1CCO,inactive
20,CCCCOC(=O)c1ccc(O)cc1,inactive
